Assay outcomes deposited in PubChem by National Center for Advancing Translational Sciences (NCATS).
VACV Venus inh – inhibitors of vaccinia virus (Venus reporter); Vaccinia virus Venus reporter expression, fluorescence; Potency, µM (highest dose often 36.5 µM), for inactives: top-dose activity change, negative = inhibition, actives largely listed as inhibitors; 330,000 compounds, 0.46% hits; AID 720580; calls by dose curve; tested in A549 cells; also: potency is read from the fitted curve at half-maximal effect; nearly all actives have a fitted effect of over 30% in size
HCMV inh – blocks human cytomegalovirus replication. HFF cells, HCMV-luciferase reporter, 72 h; hits give low values. activity change, negative = inhibition, % at 57.5 µM. 410,000 compounds, 4.5% hits. AID 1259415; in the data active = activity change below about -60%; inconclusive = no clear call, values can overlap the other calls; inactive = above about -39%
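HFF cells seeded 16 h at 37C, treated with compounds, infected with luciferase-reporter HCMV at MOI 1 PFU/cell; luciferase read at 72 h post infection, normalized to buffer-only and Salinomycin controls.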
Giardia FBPA inh-1 – blocks Giardia fructose-bisphosphate aldolase activity. Potency, µM (series often up to 59.6 µM), without a hit: at the top dose activity, negative = inhibition, hits mostly inhibitors. 290,000 compounds, 0.71% hits. purified Giardia FBPA; also: potency is read from the fitted curve at half-maximal effect; nearly all actives have a fitted effect of over 55% in size
Target sequence (A8B2U2 whole entry, looked up): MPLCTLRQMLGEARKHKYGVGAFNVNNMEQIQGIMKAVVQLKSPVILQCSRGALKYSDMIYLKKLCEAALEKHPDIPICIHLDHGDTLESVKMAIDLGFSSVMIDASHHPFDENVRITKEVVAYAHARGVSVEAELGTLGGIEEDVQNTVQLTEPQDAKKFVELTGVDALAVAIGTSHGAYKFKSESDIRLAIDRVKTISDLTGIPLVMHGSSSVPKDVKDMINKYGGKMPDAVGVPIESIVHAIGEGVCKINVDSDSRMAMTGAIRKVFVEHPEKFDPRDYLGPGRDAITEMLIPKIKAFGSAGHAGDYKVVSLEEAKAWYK
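40 nM FBPA preincubated 10 min at RT with compound (up to 57.5 uM final), then substrate plus GAPDH/TPI/NAD/arsenate coupling and diaphorase/resazurin added. Fluorescence read after 20 min at RT, 525/598 nm.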
FMDV antiviral – blocks foot and mouth disease virus; FMDV antiviral cell-based qHTS; Potency, µM (series often up to 57.9 µM), for the others: at the top dose activity change, negative = inhibition, hits mostly inhibitors; 410,000 compounds, 1.2% hits; calls by dose curve; tested in HEK293T cells; also: read-out not given here; potency is read from the fitted curve at half-maximal effect; nearly all actives have a fitted effect of over 45% in size
HCV inh – HCV inhibition. 340,000 compounds, 3.4% hits. Huh7.5.1 HCVcc-Cre infection, luciferase reporter, 44 h. Potency, µM (titrated, usually from 41.8 µM), for the others: top-dose activity change, negative = inhibition, hits mostly inhibitors; also: potency is read from the fitted curve at half-maximal effect
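Whole-lifecycle infectious HCVcc-Cre system; cells 1,000/well, compound then virus (~0.5 moi) added 4 h after plating, 44 h culture. Luciferase read 15 sec following 15 min substrate incubation, room temp.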
VACV mCherry inh – inhibitors of vaccinia virus infection (mCherry reporter signal) | 310,000 compounds, 0.63% hits | Vaccinia virus mCherry reporter infection, fluorescence | Potency, µM (highest dose often 36.5 µM), for the others: at the top dose activity change, negative = inhibition, most hits filed as inhibitors; calls by dose curve; tested in A549 cells; also: potency is read from the fitted curve at half-maximal effect; nearly all actives have a fitted effect of over 35% in size
Giardia growth – inhibitors of Giardia lamblia growth; shares compounds with Giardia FBPA inh-1; Giardia lamblia trophozoite growth inhibition; Potency, µM (titrated, usually from 57.5 µM), without a hit: at the highest dose activity change, negative = inhibition, actives largely listed as inhibitors; 1,500 compounds, 5% hits; AID 2785;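 also: potency is read from the fitted curve at half-maximal effect; trophozoites exposed to compound for 48 h at 37 °C; nearly all actives have a fitted effect of over 70% in size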
Mammalian tox – toxic to mammalian cells in Giardia aldolase counter-screen; shares compounds with Giardia FBPA inh-1; Potency, µM (doses to about 57.5 µM), inactives show at the highest dose viability change, negative = toxicity, actives largely listed as inhibitors; mammalian cell viability counter-screen, qHTS; 1,500 compounds, 4% hits; AID 2786;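 also: Chinese hamster ovary cells used as mammalian cytotoxicity surrogate; viability measured as cellular ATP by luminescence; potency is read from the fitted curve at half-maximal effect; compound exposure lasted 48 h before reading; nearly all actives have a fitted effect of over 60% in size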
Giardia FBPA inh-2 – confirmation of Giardia fructose-bisphosphate aldolase inhibitors. shares compounds with Giardia FBPA inh-1. purified Giardia aldolase enzyme activity, qHTS. Potency, µM (highest dose often 57.5 µM), for the others: at the top dose activity change, negative = inhibition, actives largely listed as inhibitors. 1,500 compounds, 5% hits; also: potency is read from the fitted curve at half-maximal effect; nearly all actives have a fitted effect of over 45% in size
Rabbit FBPA inh – blocks rabbit muscle aldolase in Giardia aldolase selectivity test | Rabbit muscle FBPA enzyme inhibition, selectivity counter-screen | 1,500 compounds, 4% hits | shares compounds with Giardia FBPA inh-1 | AID 2794 | Potency, µM (doses to about 57.5 µM), inactives show at the highest dose activity, negative = inhibition, actives largely listed as inhibitors; also: potency is read from the fitted curve at half-maximal effect; nearly all actives have a fitted effect of over 60% in size
Target sequence (P00883 whole entry, looked up): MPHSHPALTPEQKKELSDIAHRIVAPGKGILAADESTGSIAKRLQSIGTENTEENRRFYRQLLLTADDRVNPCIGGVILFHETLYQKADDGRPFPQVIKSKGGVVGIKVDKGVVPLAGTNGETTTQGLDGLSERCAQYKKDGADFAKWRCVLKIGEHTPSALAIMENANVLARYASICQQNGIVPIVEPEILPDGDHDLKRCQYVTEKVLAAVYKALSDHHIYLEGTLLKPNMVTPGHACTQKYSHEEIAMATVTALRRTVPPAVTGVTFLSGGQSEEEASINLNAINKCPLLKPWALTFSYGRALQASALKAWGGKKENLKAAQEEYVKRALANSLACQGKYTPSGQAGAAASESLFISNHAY
GAPDH coupling – counter-screen for Giardia aldolase inhibitors: GAPDH coupling enzyme; shares compounds with Giardia FBPA inh-1; GAPDH coupling enzyme counterscreen, biochemical, qHTS; Potency, µM (top dose mostly 57.5 µM), for the others: at the top dose activity change, negative = inhibition, usual class: inhibitors; 1,500 compounds, 6% hits; AID 2795; also: potency is read from the fitted curve at half-maximal effect; nearly all actives have a fitted effect of over 55% in size
Starred values were filed as active, the others as inactive; i = inactive; ? = inconclusive; nt = not tested or not shown; [ ] = dose if it differs, or a comment. Most compounds without a hit are left out; they make up all but 7.5% or so of the library. Unless noted, calls follow the shape of the dose curve; as a rule, active = well fitted curve in the direction sought with a large enough effect; inconclusive = small, poorly fitted or top-dose-only effect, or another doubt; inactive = no such curve, though single readings can be large; an effect the other way counts as inactive or inconclusive. % is scaled to controls: 0 for no effect and ±100 for the full control effect.

SMILES	VACV Venus inh	HCMV inh	Giardia FBPA inh-1	FMDV antiviral	HCV inh	VACV mCherry inh	Giardia growth	Mammalian tox	Giardia FBPA inh-2	Rabbit FBPA inh	GAPDH coupling
Fc1ccc(-c2nccc3[nH]nc(-c4ccccc4)c23)cc1	nt	-31	nt	nt	nt	nt	nt	nt	nt	nt	nt
Cc1ccc(NC(=O)CNCc2ccccc2Cl)cc1S(=O)(=O)N(C)C	-14%	51	22µM*	61%	-12%	-2%	?	-6%	6%	2%	2%
O=C(Nc1nc(-c2ccccn2)cs1)c1ccc([N+](=O)[O-])o1	-13%	45	nt	2%	8.9µM*	?	nt	nt	8%	-4%	0%
CC(C)C(=O)Nc1sc2c(c1C(N)=O)CCN(Cc1ccccc1)C2	-21%	-4	28µM*	?	-9%	?	3%[10.4 µM]	-11%	1%	3%	-18%
O=C(NC(=S)Nn1cnnc1)c1ccccc1Br	nt	-20	11µM*	-1%	10%	nt	?	-3%	3%	5%	16%
COCCNC(=S)NNc1cccc(C(=O)O)c1	-3%	-3	8.9µM*	3%	10%	i	-1%[38.3 µM]	4%	0%	1%	-13%
O=c1cnc2ccccc2n1Cc1ccc(Br)cc1	-15%	27	6%	11%	?	-20%	nt	nt	nt	nt	nt
O=C(NC(=S)Nc1ccc(CN2CCOCC2)cc1)c1cccc(F)c1	2%	-34	11µM*	4%	0%	-10%	-11%	7%	-4%	9%	7%
C[C@@H]1OC(OC2C(OC3CC[C@@]4(C)C5CC=C6C7CC(C)(C)CC[C@@]7(C(=O)O)CCC6(C)C5(C)CCC4[C@]3(C)CO)OCC(O)C2O)C(O)C(O)C1O (some centres undefined)	?	nt	0%	?	nt	?	nt	nt	nt	nt	nt
CC(=O)c1c(C)[nH]c(C(=O)N(C)CC(=O)Nc2ccc(Cl)c(C(F)(F)F)c2)c1C	-11%	-11	nt	-13%	-11%	-10%	nt	nt	nt	nt	nt
COC(=O)c1cc(OC)c(OC)cc1NC(=O)c1ccc2c(c1)CCN2S(C)(=O)=O	-10%	-3	nt	-17%	nt	-6%	nt	nt	nt	nt	nt
CC(C)CN1CC[C@@]2(CCCN(C(=O)c3cnccn3)C2)C1	nt	nt	-8%	1%	nt	nt	nt	nt	nt	nt	nt
CCc1oc(C(=O)OC)cc1CSC(=N)N	-24%	-12	18µM*	-16%	?	-12%	-17%[10.4 µM]	-9%	-1%	6%	10%
COc1ccc(Cc2n[nH]c(=S)n2N)cc1OC	-8%	-4	13µM*	5%	1%	i	-6%	-1%	-4%	6%	3%
O=C1CN(C(=S)NC(=O)c2ccccc2[N+](=O)[O-])CCN1	nt	-18	11µM*	-23%	34%	nt	?	-7%	0%	8%	12%
Cc1cc(C)n(CC(=O)NC2C(=O)N3C(C(=O)O)=C(CSc4nnc(C)s4)CSC23)n1 (centres undefined)	nt	-17	13µM*	-3%	9%	nt	3%	-2%	-1%	6%	1%
O=C1C=C(O)c2cccc(O)c2C1=O	-7%	24	5.6µM*	?	2%	-2%	3%[10.4 µM]	19%	?	-21%	?
CC(/C=N/NC(=O)CSc1nnc(SCc2ccccc2)s1)=C\c1ccco1	-15%	-18	?	3%	4%	i	nt	nt	nt	nt	nt
C#CCOCCOCCOCCNc1nc(N2CCN(C(=O)Cn3cc(CCCN=C(N)N)nn3)CC2)nc(N2CCN(C(=O)[C@H](CCCCN)n3cc(CCCC)nn3)CC2)n1	-11%	-18	nt	-1%	2%	i	nt	nt	nt	nt	nt
CN(C)C(=O)CNc1n[nH]c(=S)[nH]c1=O	nt	-8	16µM*	0%	5%	nt	?	4%	3%	3%	7%
CCCCC(O)(c1ccc(F)cc1)C(CN1CCOCC1)c1ccc(Cl)cc1 (centres undefined)	nt	-32	1%	?	?	nt	nt	nt	nt	nt	nt
CCC(C)NCCOc1cc(C)cc(C)c1C (centres undefined)	-6%	19	16µM*	-15%	-7%	0%	21%	1%	5%	3%	8%
CCOC(=O)N1CCN(C(=S)NC(=O)c2ccc(F)c(F)c2)CC1	-11%	-89*	16µM*	30%	26%	-9%	59%	-15%	2%	6%	10%
COc1cccc(C2CC(=O)N3CN(c4ccccc4F)CSC3=C2C#N)c1 (centres undefined)	7%	-4	3.2µM*	-3%	1%	6%	-7%[10.4 µM]	19%	-20%	-26%	-6%
COc1cccc(CN2C(=O)CN(C3CCCCC3)C(=O)C2c2ccc(OC)c(OC)c2)c1 (centres undefined)	-3%	-7	nt	-22%	nt	-6%	nt	nt	nt	nt	nt
SMILES	VACV Venus inh	HCMV inh	Giardia FBPA inh-1	FMDV antiviral	HCV inh	VACV mCherry inh	Giardia growth	Mammalian tox	Giardia FBPA inh-2	Rabbit FBPA inh	GAPDH coupling
CC(N)c1csc(Nc2ncccn2)n1 (centres undefined)	?	-23	nt	-5%	nt	-7%	nt	nt	nt	nt	nt
NC(=O)C(OC(=O)CNC(=O)C1CCCCC1)c1ccccc1 (centres undefined)	11%	nt	nt	nt	nt	-13%	nt	nt	nt	nt	nt
Cc1cccnc1Nc1nc(-c2ccc(F)cc2)cs1	-8%	-10	-5%	-18%	?	i	nt	nt	nt	nt	nt
COc1cccc(NC(=O)N2CCc3nc(NCc4cccc(Oc5ccccc5)c4)ncc3C2)c1	?	?	nt	-62%	nt	-7%	nt	nt	nt	nt	nt
CCCn1nnc(NC(=S)NC(=O)CC)n1	nt	6	5.6µM*	13%	4%	nt	?	-5%	-1%	1%	4%
Nc1c2c(nc3ccc(Br)cc13)N(C1CCCCC1)CC2	nt	nt	18µM*	nt	nt	nt	5µM*	-28%	-4%	-4%	-10%
Cc1cc(NS(=O)(=O)c2ccc3nc(-c4ccccc4)[nH]c3c2)ccc1Br	-20%	-21	nt	14%	nt	?	nt	nt	nt	nt	nt
Cc1cnc(C(=O)Nc2nccs2)cn1	-22%	13	20µM*	47%	25%	nt	-9%	18%	3%	2%	11%
COc1ccc2c(c1OC)C(=O)N(c1nc(SC)n[nH]1)C2=O	-19%	34	16µM*	-12%	11%	i	19%	6%	-2%	2%	-18%
